Results filed as inconclusive are left out. Where a call stands in place of a potency, no number is given. Calls of active or inactive are those of the source. The call rests on the fitted dose curve; in most records, active means well fitted cell-killing curve with a large enough effect in the repeat runs; inconclusive means weak or mixed curves, or effect the other way; inactive means flat fitted curve, though single readings scatter.
Assay: qHTS assay to identify small molecule antagonists of the estrogen receptor alpha (ER-alpha) signaling pathway using the BG1 cell line in the presence of 0.1 nM 17-beta-estradiol - cell viability counter screen (AID 1259241); further: nearly all actives have a fitted effect of over 40% in size
Settings: VM7Luc4E2 (BG1) viability, CellTiter-Fluor protease, 22 h, 0.1 nM estradiol agonist added; series mostly up to 92.4 µM; activity change, negative = cytotoxicity: at the top concentration
Excerpt: National Center for Advancing Translational Sciences [NCATS]
NIH Chemical Genomics Center [NCGC]
U.S. Environmental Protection Agency [EPA]
National Institutes of Environmental Health Sciences [NIEHS]
National Toxicology Program [NTP]
U.S. Food and Drug Administration [FDA]
Estrogen receptor (ER), a member of the nuclear hormone receptor plays an important role in development, metabolic homeostasis and reproduction. Two subtypes of ER, ER-alpha and ER-beta, have similar expression patterns with some uniqueness in both types. Endocrine disrupting chemicals (EDCs) and their interactions with steroid hormone receptors like ER causes disruption of normal endocrine function. Therefore, it is important to understand the effect of environmental chemicals in ER signaling pathway. For identifying ER antagonists, VM7Luc4E2 cell line was used to screen against Tox21 compound libraries.
VM7Luc4E2 cell line (provided by Denison MS, University of California) endogenously express full-length ER-alpha and is stably transfected with a plasmid containing four estrogen responsive elements (ERE) upstream of a luciferase reporter gene. The current screening for identification of ER-alpha inhibitors against Tox21 compound libraries used lower concentration (0.1 nM) of 17beta-Estradiol as a stimulator. The cytotoxicity of the Tox21 compound libraries against VM7Luc4E2 cell line was tested by measuring live-cell protease activity using CellTiter-Fluor assay in the same wells.
Tox21 Assay Protocol Summary:
VM7Luc4E2 cells were cultured in phenol red free assay medium containing 10% charcoal stripped FBS for 5 days prior to the assay. The cells were dispensed at 4,000 cells/well in 4 uL of assay medium into white wall/solid-bottom 1536-well plates (Corning Life Sciences, Corning, NY) using a Multidrop Combi (ThermoFisher Scientific, Waltham, MA) dispenser. After the assay plates were incubated at 37C and 5% CO2 for 24 hr, 23 nL of compounds dissolved in DMSO, positive controls or DMSO only was transferred to the assay plates by a Pintool station (Kalypsys, San Diego, CA). The transfer of compounds was followed by the addition of 1 uL of 0.1 nM (final concentration) agonist (17beta-Estradiol)/assay medium using a Flying Reagent Dispenser (FRD, Aurora Discovery, San Diego, CA). The plates were incubated at 37C and 5% CO2 for 22 hr. For cytotoxicity assay, 1 uL of CellTiter-Fluor reagent (Promega Corporation, Madison, WI) was added to each well using the FRD and after 30 min incubation at 37C and 5% CO2, The fluorescence intensity was measured using ViewLux plate reader (PerkinElmer, Shelton, CT).
Potency means the concentration at half of the fitted maximal effect.

SMILES | Potency | activity change, negative = cytotoxicity
CC[C@]12CCCN3CCc4c(n(c5ccccc45)[C@@](O)(C(=O)OC)C1)[C@@H]32 | inactive | –
C1COCCN1 | inactive | –
CC(=O)[C@H]1CC[C@H]2[C@@H]3CC=C4C[C@@H](O)CC[C@]4(C)[C@H]3CC[C@]12C | inactive | –
O=C(CCCN1CCC(O)(c2ccc(Cl)cc2)CC1)c1ccc(F)cc1 | – | -10.6% [at 42.5 µM] (inactive)
CCCOCCO | inactive | –
[O-]/[N+](=N\O)c1ccccc1 | inactive | –
c1ccc2cc3ccccc3cc2c1 | inactive | –
Nc1ccc(N)c(Cl)c1 | – | -0.106% (inactive)
IC(I)I | inactive | –
CCCCCCCCCCC(CO)CCCCCCCC (stereo not given) | inactive | –
CC(C)(C)c1cccc(C(C)(C)C)c1O | inactive | –
CCOC(=O)C(C)Oc1ccc(Oc2cnc3cc(Cl)ccc3n2)cc1 (stereo not given) | inactive | –
COc1ccc(C(=O)c2ccccc2O)c(O)c1 | inactive | –
FC(F)(F)C(Cl)Br (stereo not given) | inactive | –
Cc1ccc(/C(=C\CN2CCCC2)c2ccccn2)cc1 | – | -15.1% [at 42.5 µM] (inactive)
C[C@]12C=CC(=O)C=C1CC[C@H]1[C@@H]3C[C@@H](O)[C@](O)(C(=O)CO)[C@@]3(C)C[C@H](O)[C@@]12F | inactive | –
COc1ccc2nc(N)sc2c1 | inactive | –
c1ccc2c(c1)ccc1ncccc12 | inactive | –
Nc1cc(Cl)c(N)c(Cl)c1 | inactive | –
Clc1ccc(Sc2cc(Cl)c(Cl)cc2Cl)cc1 | inactive | –

SMILES | Potency | activity change, negative = cytotoxicity
NCCN | inactive | –
CC1(C)O[C@@H]2C[C@H]3[C@@H]4C[C@H](F)C5=CC(=O)C=C[C@]5(C)[C@@]4(F)[C@@H](O)C[C@]3(C)[C@]2(C(=O)CO)O1 | inactive | –
O=C(O)c1cc(=O)[nH]c(=O)[nH]1 | inactive | –
c1ccc2c(c1)[nH]c1ccccc12 | inactive | –
CC(C)[N+](C)(CCOC(=O)C1c2ccccc2Oc2ccccc21)C(C)C | inactive | –
O=C(O)CCCC(=O)O | inactive | –
Cc1ccc(N)c([N+](=O)[O-])c1 | inactive | –
NCCOCCO | inactive | –
CN(C)/N=N/c1nc[nH]c1C(N)=O | inactive | –
CC(C)(Oc1ccc(Cl)cc1)C(=O)O | inactive | –
CC(=O)Nc1ccc2c(c1)Cc1cc(NC(C)=O)ccc1-2 | inactive | –
C[C@]12CC[C@@H]3c4ccc(O)cc4CC[C@H]3[C@@H]1CC[C@@H]2O | inactive | –
O=C(O)CCCCCCCCCCCC(=O)O | inactive | –
CC(=O)Oc1ccc(C(c2ccc(OC(C)=O)cc2)c2ccccn2)cc1 | 750 nM (active) | –
c1ccc2c(c1)ccc1cc3c(ccc4ccccc43)cc12 | inactive | –
NC[C@H](O)c1ccc(O)c(O)c1 | – | -5.94% [at 42.5 µM] (inactive)
O=[Se](O)O | inactive | –
C=C[C@H]1CN2CC[C@H]1C[C@H]2[C@H](O)c1ccnc2ccc(OC)cc12 | inactive | –
CNC[C@H](O)c1ccc(O)c(O)c1 | inactive | –
CCCCCCOCCOCCO | inactive | –

— PubChem BioAssay (Tox21)
